According to PubChem BioAssay (NCATS):
Inconclusive results are not listed. Activity calls are given as the source filed them. The call rests on the fitted dose curve; in most records, active means well fitted cell-killing curve with a large enough effect; inconclusive means small, poorly fitted or top-dose-only effect; inactive means flat fitted curve, though single readings scatter.

assay: Cell Viability - LYMP2-006 (AID 978); conditions: LYMP2-006 lymphoblastoid cell viability, qHTS; series mostly up to 92.2 µM; further: nearly all actives have a fitted effect of over 60% in size
Source text: NIH Chemical Genomics Center [NCGC]
NIH Molecular Libraries Screening Centers Network [MLSCN]
National Institutes of Environmental Health Sciences [NIEHS]
National Toxicology Program [NTP]
We have developed a 1536-well cell-based assay for quantitative high throughput screening (qHTS) against a number of cell lines to determine in vitro cytotoxicity of small molecules. This particular assay uses a human lymphoblastoid cell line (LYMP2-006) purchased from Coriell Institute for Medical Research.
NCGC Assay Protocol Summary:
The CellTiter-Glo luminescent cell viability assay (Promega) is a homogeneous method to measure the number of viable cells in culture. The end point readout of this assay is based on quantitation of intracellular ATP, an indicator of metabolic activity, using the luciferase reaction. Luciferase catalyzes the oxidation of beetle Luciferin to oxyluciferin and light in the presence of ATP. The luminescent signal is proportional to amount of ATP present.
Using the CellTiter-Glo luminescent cell viability assay, the amount of cellular ATP was measured in the lymphoblastoid cell line with complete culture medium following compound treatment for 24 hours. The assay was performed in opaque white Kalypsys 1536-well plates. In the screen, tetraoctylammonium bromide was used as positive control. Library compounds were measured for their ability to cause acute toxicity in the cell line, as reflected by a decrease in intracellular ATP levels, in a concentration-dependent manner. […] AC50 values were determined from concentration-response data modeled with the standard Hill equation.
qHTS protocol for CellTiter Glo lymphoblastoid cellular assay
[Step] [Parameter] [Value] [Description]
1. Reagent; 5 uL; 2500 lymphoblastoid cells/well
2. Time; 5 hr; 37 C incubation
4. Controls; 23 nL; Tetraoctylammonium bromide 6.4pM to 92 uM
5. Time; 24 hr; 37 C incubation
6. Reagent; 5 uL; CellTiter Glo reagent
7. Time; 30 min; Room Temperature
8. Detection; Luminescence; Viewlux plate reader
Keywords: cell viability, cytotoxicity, lymphoblastoid cell line, luminescence, NTPHTS, NTPHTS_NCGC, NIEHS, DSSTox, MLSMR, MLSCN, NIH Roadmap, qHTS, NCGC

SMILES | outcome
CN1C[C@H](C(=O)N[C@]2(C)O[C@@]3(O)[C@@H]4CCCN4C(=O)[C@H](Cc4ccccc4)N3C2=O)C=C2c3cccc4[nH]cc(c34)C[C@H]21 | inactive
CCC(C)(C)c1ccc(O)cc1 | inactive
Nc1ccccc1C(=O)O | inactive
COC(=O)C(c1ccccc1)C1CCCCN1 (centres undefined) | inactive
NCCc1ccc(O)cc1 | inactive
O=P1(N(CCCl)CCCl)NCCCO1 (centres undefined) | inactive
COc1cc(OC)c(OC)cc1C=O | inactive
COP(=S)(OC)Oc1ccc(SC)c(C)c1 | inactive
CC(C)NC(C)C | inactive
Oc1ccc(Cl)cc1 | inactive
O=C(O)CCCc1ccc(N(CCCl)CCCl)cc1 | inactive
Clc1ccc(C(c2ccc(Cl)cc2)C(Cl)(Cl)Cl)cc1 | inactive
CCOC(=O)CC(SP(=S)(OC)OC)C(=O)OCC (centres undefined) | inactive
C[C@]12CCC(=O)C=C1CC[C@@H]1[C@@H]2CC[C@]2(C)C(=O)CC[C@@H]12 | inactive
CCCC(C)(COC(N)=O)COC(N)=O | inactive
Nc1ccccc1 | inactive
C[C@]12CCC(=O)C=C1CC[C@@H]1[C@@H]2CC[C@@]2(C)[C@H]1CC[C@]2(C)O | inactive
C[C@]1(O)CC[C@H]2[C@@H]3CCC4=CC(=O)CC[C@]4(C)[C@@]3(F)[C@@H](O)C[C@@]21C | inactive
CC(C)c1cccc(C(C)C)c1O | inactive
